Assay results from ChEMBL document CHEMBL4513141, “CO-ADD screening of NIH (USA) - Clinical Collection” (2021).
Results with a measured potency or affinity are listed apart.

Assays:
Klebsiella pneumoniae = details: Concentration 20 uM; ASSAY_TEST Inhibition of Bacterial Growth; detection method Absorption (OD600); MEDIA CAMHB; plate type 384well; NBS; CORNING #3640; time 18 hr
Candida albicans = details: 20 µM
Cryptococcus neoformans = details: Concentration 20 uM; ASSAY_TEST Inhibition of Fungal Growth; detection method Resazurin; Absorption (OD600-OD570); plate type 384well; NBS; CORNING #3640

Row | Compound | Inhibition (Klebsiella pneumoniae) [%] | Inhibition (Candida albicans) [%] | Inhibition (Cryptococcus neoformans) [%]
1 | NNC(=O)c1ccncc1 [ISONIAZID] | 6.54 | 3.95 | -3.6
2 | Nc1ccc(S(=O)(=O)c2ccc(N)cc2)cc1 [DAPSONE] | 5.01 | -0.53 | 0.91
3 | O=C(O)CCNC(=O)c1ccc(N=Nc2ccc(O)c(C(=O)O)c2)cc1 | 9.82 | 4.41 | -5.87
4 | O=[N+]([O-])c1cccc2cn[nH]c12 [7-NITROINDAZOLE] | 13.1 | 3.19 | -0.25
5 | CN(C)CC/C=C1/c2ccccc2COc2ccc(CC(=O)O)cc21.Cl [OLOPATADINE HYDROCHLORIDE] | 3.13 | 4.03 | 4.6
6 | CC(N)(Cc1ccc(O)c(O)c1)C(=O)O (stereo not drawn) [METHYLDOPA (RACEMIC)] | 2.57 | 3.32 | 7.73
7 | CC(C)c1ccc2oc3nc(N)c(C(=O)O)cc3c(=O)c2c1 [AMLEXANOX] | 7.43 | 8.26 | -1.01
8 | C#C[C@]1(O)CC[C@H]2[C@@H]3CCc4cc(O)ccc4[C@H]3CC[C@@]21C [ETHINYL ESTRADIOL] | 16.78 | 2.87 | -5.67
9 | Nc1ncnc2c1ncn2[C@@H]1O[C@H](CO)C[C@@H]1O.O | 6 | 5.13 | -7.2
10 | CC1=C(C(=O)O)N2C(=O)[C@@H](NC(=O)[C@H](N)c3ccccc3)[C@H]2SC1.O [CEPHALEXIN] | 2.49 | 2.01 | 4.2
11 | CC(=O)OCC(=O)[C@@]1(O)CC[C@H]2[C@@H]3CCC4=CC(=O)CC[C@]4(C)[C@H]3[C@@H](O)C[C@@]21C [HYDROCORTISONE ACETATE] | 10.46 | 1.02 | -7.62
12 | CCc1nn(CCCN2CCN(c3cccc(Cl)c3)CC2)c(=O)n1CCOc1ccccc1.Cl [NEFAZODONE HYDROCHLORIDE] | 1.06 | 2.01 | -2.69
13 | N#Cc1ccc(C(c2ccc(C#N)cc2)n2cncn2)cc1 [LETROZOLE] | 9.79 | 2.89 | -8.63
14 | CC(=O)O[C@H]1C[C@@H]2CC[C@@H]3[C@H](CC[C@@]4(C)[C@H]3C[C@H]([N+]3(C)CCCCC3)[C@@H]4OC(C)=O)[C@@]2(C)C[C@@H]1N1CCCCC1.[Br-] [VECURONIUM BROMIDE] | -0.14 | 5.46 | 2.54
15 | CNC(=C[N+](=O)[O-])NCCSCc1ccc(CN(C)C)o1.Cl [RANITIDINE HYDROCHLORIDE] | 4.5 | 2.99 | 5.97
16 | CC(=O)SCC(Cc1ccccc1)C(=O)NCC(=O)OCc1ccccc1 (configuration not stated) [RACECADOTRIL] | 3.98 | 5.86 | -6.78
17 | CC(=O)OCC(=O)C12OC3(CCCC3)OC1CC1C3CCC4=CC(=O)C=CC4(C)C3(F)C(O)CC12C (configuration not stated) | 13.26 | 3.39 | 1.74
18 | N[C@@H]1CONC1=O [CYCLOSERINE] | 12 | 1.72 | -5.65
19 | O=C(O)COCCN1CCN([C@H](c2ccccc2)c2ccc(Cl)cc2)CC1 [LEVOCETIRIZINE] | 20.22 | 0.53 | 0.71
20 | CCCNC(=O)NS(=O)(=O)c1ccc(Cl)cc1 [CHLORPROPAMIDE] | 11.38 | 3.19 | 0
21 | CC(C)NCC(O)COc1ccc(CCOCC2CC2)cc1.Cl (configuration not stated) [BETAXOLOL HYDROCHLORIDE] | 15.59 | 2.88 | -9.53
22 | CCC1(c2ccccc2)C(=O)NCNC1=O [PRIMIDONE] | 7.75 | 2.22 | 0.81
23 | CN1CCN(c2nc3cc(C(F)(F)F)ccc3n3cccc23)CC1.O=C(O)/C=C\C(=O)O.O=C(O)/C=C\C(=O)O | 7.65 | 3.61 | 2.72
24 | CC(COc1ccccc1Cc1ccccc1)N1CCCCC1.O=P(O)(O)O (configuration not stated) | 14.21 | 3.69 | 0.43
25 | CN(CCOc1ccc(NS(C)(=O)=O)cc1)CCc1ccc(NS(C)(=O)=O)cc1 [DOFETILIDE] | 7.49 | 2.12 | -1.31
26 | CC(=O)OCC(=O)[C@@]12OC(C)(C)O[C@@H]1C[C@H]1[C@@H]3C[C@H](F)C4=CC(=O)C=C[C@]4(C)[C@@]3(F)[C@@H](O)C[C@@]12C [FLUOCINONIDE] | 13.39 | -0.27 | -0.92
27 | COCCCC/C(=N\OCCN)c1ccc(C(F)(F)F)cc1.O=C(O)/C=C\C(=O)O [FLUVOXAMINE MALEATE] | 6.46 | 2.11 | -8.17

Row | Compound | Inhibition (Klebsiella pneumoniae) [%] | Inhibition (Candida albicans) [%] | Inhibition (Cryptococcus neoformans) [%]
28 | C=C1/C(=C\C=C2/CCC[C@]3(C)[C@@H]([C@H](C)/C=C/[C@@H](O)C4CC4)CC[C@@H]23)C[C@@H](O)C[C@@H]1O [CALCIPOTRIENE] | 16.21 | 0.06 | 0.21
29 | C[C@]12C[C@H](O)[C@H]3[C@@H](CCC4=CC(=O)CC[C@@]43C)[C@@H]1CC[C@@H]2C(=O)CO [CORTICOSTERONE] | 17.2 | 2.69 | -3.25
30 | O=C(NCCO[N+](=O)[O-])c1cccnc1 [NICORANDIL] | 15.28 | 1.66 | -0.1
31 | Nc1nnc(-c2cccc(Cl)c2Cl)c(N)n1 [LAMOTRIGINE] | 6.26 | 3.32 | -2.92
32 | CCN1CC(CCN2CCOCC2)C(c2ccccc2)(c2ccccc2)C1=O.Cl (configuration not stated) | 1.35 | 4.41 | -0.87
33 | CC(C)[N+]1(C)C2CCC1CC(OC(=O)C(CO)c1ccccc1)C2.[Br-] (configuration not stated) | -0.09 | 0.17 | -6.11
34 | CC(C)Cc1ccc(C(C)C(=O)O)cc1 (configuration not stated) [IBUPROFEN] | -1.68 | 13.3 | -3.38
35 | CC(C)c1ccc2c(c1)c(SC(C)(C)C)c(CC(C)(C)C(=O)O)n2Cc1ccc(Cl)cc1 | 11.6 | 1.56 | -9.17
36 | COc1cc2nc(N3CCN(C(=O)C4CCCO4)CC3)nc(N)c2cc1OC (configuration not stated) [TERAZOSIN] | 3.6 | 3.05 | 0.02
37 | COc1ccccc1OCC(O)CN1CCN(CC(=O)Nc2c(C)cccc2C)CC1.Cl.Cl (configuration not stated) [RANOLAZINE HYDROCHLORIDE] | 1.09 | 1.45 | -5.35
38 | CC[C@]1(O)C[C@@H]2CN(CCc3c([nH]c4ccccc34)[C@@](C(=O)OC)(c3cc4c(cc3OC)N(C)[C@H]3[C@@](O)(C(N)=O)[C@H](O)[C@]5(CC)C=CCN6CC[C@]43[C@@H]65)C2)C1.O=S(=O)(O)O [VINDESINE SULFATE] | 6.96 | 3.45 | 0.45
39 | Cc1cnc(NC(=O)C2=C(O)c3ccccc3S(=O)(=O)N2C)s1 [MELOXICAM] | 2.2 | 9.71 | -3.68
40 | CS(=O)(=O)O.Cc1ccc(NC(=O)c2ccc(CN3CCN(C)CC3)cc2)cc1Nc1nccc(-c2cccnc2)n1 [IMATINIB MESYLATE] | 14.57 | 2.45 | 9.11
41 | CC(=O)OCC(CCn1cnc2cnc(N)nc21)COC(C)=O [FAMCICLOVIR] | 11.51 | 2.72 | -0.79
42 | CCS(=O)(=O)CCn1c([N+](=O)[O-])cnc1C [TINIDAZOLE] | 6.48 | 4.29 | -11.27
43 | Cl.O=C1CN2Cc3c(ccc(Cl)c3Cl)N=C2N1 [ANAGRELIDE HYDROCHLORIDE] | 18.04 | 3.23 | -6.07
44 | Cc1[nH]cnc1CN1CCc2c(c3ccccc3n2C)C1=O.Cl [ALOSETRON HYDROCHLORIDE] | 15.86 | 2.6 | -5.48
45 | CCCC(=O)Nc1ccc(OCC(O)CNC(C)C)c(C(C)=O)c1.Cl (configuration not stated) [ACEBUTOLOL HYDROCHLORIDE] | 19.26 | 1.82 | -1.83
46 | CS(=O)(=O)O.Cc1c(O)cccc1C(=O)N[C@@H](CSc1ccccc1)[C@H](O)CN1C[C@H]2CCCC[C@H]2C[C@H]1C(=O)NC(C)(C)C [NELFINAVIR MESYLATE] | 0.71 | 0.96 | -18.17
47 | Cc1cn([C@H]2C=C[C@@H](CO)O2)c(=O)[nH]c1=O [STAVUDINE] | 14.08 | 2.99 | 0.51
48 | C[C@@H]1O[C@@H](OC[C@H]2O[C@@H](Oc3c(-c4ccc(O)c(O)c4)oc4cc(O)cc(O)c4c3=O)[C@H](O)[C@@H](O)[C@@H]2O)[C@H](O)[C@H](O)[C@H]1O [RUTIN] | 10.13 | 3.37 | -5.7
49 | COc1ccc(Cl)cc1C(=O)NCCc1ccc(S(=O)(=O)NC(=O)NC2CCCCC2)cc1 [GLYBURIDE] | 8.21 | -0.39 | 1.86
50 | NCC(=O)CCC(=O)O [AMINOLEVULINIC ACID] | 13.51 | 0.21 | -6.69
51 | COc1nc(C)nc(Cl)c1NC1=NCCN1.Cl [MOXONIDINE HYDROCHLORIDE] | 3.54 | 3.01 | 0.52
52 | CC(=O)C1(O)CCC2C3CC(C)C4=CC(=O)C=CC4(C)C3(F)C(O)CC21C (configuration not stated) | 4.1 | 2.21 | -3.1
53 | CC1=C(/C=C/C(C)=C/C=C/C(C)=C/C(=O)O)C(C)(C)CCC1 [TRETINOIN] | 14.57 | 2.93 | -0.54
54 | CCC(=O)[N-]S(=O)(=O)c1ccc(-c2c(-c3ccccc3)noc2C)cc1.[Na+] [PARECOXIB SODIUM] | 7.5 | 3.16 | -0.82
